Inconclusive results are not listed. Calls of active or inactive are those of the source. Calls follow the shape of the dose curve; as a rule, active = well fitted curve in the direction sought with a large enough effect; inconclusive = small, poorly fitted or top-dose-only effect, or another doubt; inactive = no such curve, though single readings can be large; an effect the other way counts as inactive or inconclusive.
Legend:
[1] = target: Rap guanine nucleotide exchange factor 3 (Homo sapiens) (UniProt O95398); assay: Confirmatory qHTS for agonist of cAMP-regulated guanine nucleotide exchange factor 3 (EPAC1) (AID 1645881);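 also: EPAC1 catalysed release of BODIPY-GDP from Rap1B seen as fluorescence loss; nearly all actives have a fitted effect of over 75% in size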
Sequence of Rap guanine nucleotide exchange factor 3 (Homo sapiens) (O95398 whole entry, looked up): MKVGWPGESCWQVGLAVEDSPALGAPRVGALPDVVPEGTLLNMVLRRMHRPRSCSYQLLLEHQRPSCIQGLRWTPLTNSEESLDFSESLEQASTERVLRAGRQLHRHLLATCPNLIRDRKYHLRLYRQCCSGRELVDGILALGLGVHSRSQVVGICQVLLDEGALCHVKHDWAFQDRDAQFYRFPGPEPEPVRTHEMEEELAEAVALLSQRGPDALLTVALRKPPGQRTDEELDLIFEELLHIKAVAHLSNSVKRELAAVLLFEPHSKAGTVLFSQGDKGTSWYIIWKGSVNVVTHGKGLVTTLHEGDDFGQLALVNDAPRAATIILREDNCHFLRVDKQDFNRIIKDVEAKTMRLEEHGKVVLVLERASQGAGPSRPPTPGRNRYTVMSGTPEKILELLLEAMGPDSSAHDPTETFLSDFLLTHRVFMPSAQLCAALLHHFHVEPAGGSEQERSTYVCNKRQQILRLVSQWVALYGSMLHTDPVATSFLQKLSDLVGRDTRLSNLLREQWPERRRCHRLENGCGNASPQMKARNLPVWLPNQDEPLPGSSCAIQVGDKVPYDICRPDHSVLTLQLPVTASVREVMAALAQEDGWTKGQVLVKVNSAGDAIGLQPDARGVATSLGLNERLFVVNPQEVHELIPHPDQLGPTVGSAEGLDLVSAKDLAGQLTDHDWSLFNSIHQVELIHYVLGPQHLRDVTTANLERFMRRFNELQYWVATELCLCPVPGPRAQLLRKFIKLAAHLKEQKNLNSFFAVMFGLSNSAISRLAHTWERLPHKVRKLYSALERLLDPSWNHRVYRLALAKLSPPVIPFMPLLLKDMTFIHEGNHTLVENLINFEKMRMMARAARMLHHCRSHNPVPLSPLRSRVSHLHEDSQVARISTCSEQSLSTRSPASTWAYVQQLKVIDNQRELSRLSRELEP

[2] = target: Rap guanine nucleotide exchange factor 4 (Homo sapiens) (UniProt Q8WZA2); assay: Confirmatory qHTS for agonist of cAMP-regulated guanine nucleotide exchange factor 4 (EPAC2) (AID 1645884);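 also: nucleotide exchange releases bodipy-GDP from Rap1 and this lowers its fluorescence; nearly all actives have a fitted effect of over 65% in size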
Sequence of Rap guanine nucleotide exchange factor 4 (Homo sapiens) (Q8WZA2 whole entry, looked up): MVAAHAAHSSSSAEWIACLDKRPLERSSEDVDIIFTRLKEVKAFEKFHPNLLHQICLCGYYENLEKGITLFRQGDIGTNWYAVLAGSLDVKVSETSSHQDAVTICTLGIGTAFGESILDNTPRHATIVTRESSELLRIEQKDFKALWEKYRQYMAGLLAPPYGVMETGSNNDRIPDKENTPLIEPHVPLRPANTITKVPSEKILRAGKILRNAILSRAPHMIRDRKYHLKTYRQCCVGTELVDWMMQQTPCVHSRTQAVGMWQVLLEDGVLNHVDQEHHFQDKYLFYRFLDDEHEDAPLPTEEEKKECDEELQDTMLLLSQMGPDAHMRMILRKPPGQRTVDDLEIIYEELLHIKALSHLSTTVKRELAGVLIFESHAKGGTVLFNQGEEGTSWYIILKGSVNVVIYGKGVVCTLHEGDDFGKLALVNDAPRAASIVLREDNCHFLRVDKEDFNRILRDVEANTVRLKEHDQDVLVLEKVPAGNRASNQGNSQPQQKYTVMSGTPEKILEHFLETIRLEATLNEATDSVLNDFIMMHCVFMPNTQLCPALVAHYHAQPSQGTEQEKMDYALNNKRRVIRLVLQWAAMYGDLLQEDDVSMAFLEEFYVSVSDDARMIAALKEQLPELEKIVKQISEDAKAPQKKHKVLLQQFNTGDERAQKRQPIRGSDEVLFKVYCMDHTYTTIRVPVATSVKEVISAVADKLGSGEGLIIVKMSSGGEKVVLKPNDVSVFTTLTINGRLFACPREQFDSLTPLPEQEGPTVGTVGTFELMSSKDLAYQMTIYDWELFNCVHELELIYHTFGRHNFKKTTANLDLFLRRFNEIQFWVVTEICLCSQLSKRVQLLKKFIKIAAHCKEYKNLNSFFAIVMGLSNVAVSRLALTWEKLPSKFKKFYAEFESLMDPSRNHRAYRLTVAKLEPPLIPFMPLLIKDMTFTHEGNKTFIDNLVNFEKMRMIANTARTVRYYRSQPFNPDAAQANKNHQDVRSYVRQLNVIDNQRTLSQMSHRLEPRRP

[3] = target: Rap guanine nucleotide exchange factor 3 (Homo sapiens) (UniProt O95398); assay: Counterscreen qHTS for antagonist of cAMP-regulated guanine nucleotide exchange factor 3 (EPAC1) (AID 1645888);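 also: fluorescence loss as bound BODIPY-GDP is released from Rap1B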
Outline: (§1)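 Measured: fluorescence of BODIPY-GDP bound to Rap1B, which falls as exchange proceeds. Conditions include 50 uM competing GDP, 5 and 30 min reads, and a later cAMP challenge for antagonist detection.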

[4] = target: Rap guanine nucleotide exchange factor 3 (Homo sapiens) (UniProt O95398); assay: Counterscreen qHTS for agonist of cAMP-regulated guanine nucleotide exchange factor 3 (EPAC1) (AID 1645889); also: nearly all actives have a fitted effect of over 40% in size
Outline: as §1

Measured: Potency

COc1ccc(NC(=O)c2cccnc2NCCc2ccccc2)cc1
inactive: [1] | [2] | [3] | [4]

Source: PubChem BioAssay (NCATS)
